Data: paper PMC5540273 (PLoS ONE, 2017)

Test system: T1, NIM1
T1 construct: gene MGC42105
Conditions: concentration: 1 μM, replicates: in singlicate; n = 1
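Further: KINOMEscan kinase panel screen.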

Point of comparison: `Cc1ccc(C(=O)Nc2ccc(Nc3ccnc4cc(-c5ccccn5)ccc34)cc2O)cc1.Cl` [GW440146], “%Inh” value 15%. Against it:
- Cl.c1ccc(-c2n[nH]cc2-c2ccnc(-c3ccc(CN4CCOCC4)cc3)c2)nc1 [GW776245] — lower, 0%
- Cn1cncc1-c1ccc2ncnc(Nc3ccc(OCc4ccccc4)cc3)c2c1 [GW320571] — higher, 19%
- Clc1cc(Cl)cc(Nc2ccnc(Nc3cc(Cl)cc(Cl)c3)n2)c1 [GSK175726] — lower, 0%
- Cc1cccc(-c2nc(-c3ccc(S(C)(=O)=O)cc3)sc2-c2ccnc(NCCc3ccccc3)c2)c1 — lower, 0%
- Cc1cccc(-c2nc(Nc3ccncc3)c3ccccc3n2)n1 [GW855857] — lower, 0%
- COc1ccc(Nc2nccc(-c3cccc(NC(=O)c4cc5cc(F)ccc5[nH]4)c3)n2)cc1 [GSK1229782] — lower, 13%
- COc1cc2ncn(-c3cc(OCC4CCCO4)c(C(N)=O)s3)c2cc1OC (stereo not shown) [GSK204607] — higher, 23%
- COc1ccc(CNC(=O)NC2CCN(c3ccnc(Nc4cc(OC)c(OC)c(OC)c4)n3)C2)cc1 (stereo not shown) [GSK1379748] — lower, 0%
- CC(C)(C)c1ccc(C(=O)Nc2cn3cc(Cl)ccc3n2)cc1 — lower, 0%
- O=C(Nc1n[nH]c2cc(-c3cccc(F)c3F)ccc12)C1CC1 [SB-733894] — lower, 0%
- CCn1c(-c2ccccn2)nc2cnccc21 [SB-736398] — higher, 34%
- Cn1ccc2ncnc(Oc3cccc(C(=O)Nc4ccccc4)c3)c21 — lower, 0%
